Results on 31 compounds are retold here after PubChem BioAssay (NCATS).

A short description of assay [1]: qHTS for Inhibitors of Plasmodium falciparum (DD2) proliferation (AID 504314).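 For activity, negative = inhibition: parasite DNA measured by SYBR Green fluorescence after red cell lysis; plate controls were DMSO vehicle for no effect and artemisinin wells for full effect.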 Note: potency is the fitted concentration of half-maximal effect. A digest of the protocol:
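Erythrocytes infected with P. falciparum (0.3% parasitemia, 2.5% hematocrit final) were incubated with compounds for 72 h at 37C, 5% CO2. Parasite DNA was detected by SYBR Green I fluorescence after saponin/Triton lysis, normalized to artemisinin (0.29 uM) and DMSO controls.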

Assay [2] can be described thus: qHTS for Inhibitors of Plasmodium falciparum (GB4) proliferation (AID 504315). Note: nearly all actives have a fitted effect of over 50% in size. Note: potency is the fitted concentration of half-maximal effect. Summed up: (§1)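 Erythrocytes infected with P. falciparum line (0.3% parasitemia, 2.5% hematocrit final) incubated with compounds 72 h at 37 °C, 5% CO2; SYBR Green lysis buffer added, fluorescence read next day. Normalized to 0.29 uM artemisinin and DMSO.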
Assay [3] can be described thus: qHTS for Inhibitors of Plasmodium falciparum (7G8) proliferation (AID 504316). Note: nearly all actives have a fitted effect of over 65% in size. Note: potency is the fitted concentration of half-maximal effect. Summed up:
as §1

Assay [4] in a line: qHTS for Inhibitors of Plasmodium falciparum (HB3) proliferation (AID 504318). Note: nearly all actives have a fitted effect of over 60% in size. Note: potency is the fitted concentration of half-maximal effect. Summed up:
as §1

In assay [5] the target is Atrial natriuretic peptide receptor 1 (Homo sapiens) (UniProt P16066). Nature of the assay: Natriuretic polypeptide receptor (hNpr1) antagonism - Pilot CMLD screen (AID 1347052; calls by dose curve;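 note: HEK293 cells with hNpr1 stimulated by hNppA peptide at 0.1 nM; cGMP level read as GloSensor luciferase luminescence after agonist stimulation; series mostly up to about 9.2 µM; % is set by controls: 0 for no effect and ±100 for the full control effect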).
Atrial natriuretic peptide receptor 1 (Homo sapiens), sequence (P16066 whole entry, looked up): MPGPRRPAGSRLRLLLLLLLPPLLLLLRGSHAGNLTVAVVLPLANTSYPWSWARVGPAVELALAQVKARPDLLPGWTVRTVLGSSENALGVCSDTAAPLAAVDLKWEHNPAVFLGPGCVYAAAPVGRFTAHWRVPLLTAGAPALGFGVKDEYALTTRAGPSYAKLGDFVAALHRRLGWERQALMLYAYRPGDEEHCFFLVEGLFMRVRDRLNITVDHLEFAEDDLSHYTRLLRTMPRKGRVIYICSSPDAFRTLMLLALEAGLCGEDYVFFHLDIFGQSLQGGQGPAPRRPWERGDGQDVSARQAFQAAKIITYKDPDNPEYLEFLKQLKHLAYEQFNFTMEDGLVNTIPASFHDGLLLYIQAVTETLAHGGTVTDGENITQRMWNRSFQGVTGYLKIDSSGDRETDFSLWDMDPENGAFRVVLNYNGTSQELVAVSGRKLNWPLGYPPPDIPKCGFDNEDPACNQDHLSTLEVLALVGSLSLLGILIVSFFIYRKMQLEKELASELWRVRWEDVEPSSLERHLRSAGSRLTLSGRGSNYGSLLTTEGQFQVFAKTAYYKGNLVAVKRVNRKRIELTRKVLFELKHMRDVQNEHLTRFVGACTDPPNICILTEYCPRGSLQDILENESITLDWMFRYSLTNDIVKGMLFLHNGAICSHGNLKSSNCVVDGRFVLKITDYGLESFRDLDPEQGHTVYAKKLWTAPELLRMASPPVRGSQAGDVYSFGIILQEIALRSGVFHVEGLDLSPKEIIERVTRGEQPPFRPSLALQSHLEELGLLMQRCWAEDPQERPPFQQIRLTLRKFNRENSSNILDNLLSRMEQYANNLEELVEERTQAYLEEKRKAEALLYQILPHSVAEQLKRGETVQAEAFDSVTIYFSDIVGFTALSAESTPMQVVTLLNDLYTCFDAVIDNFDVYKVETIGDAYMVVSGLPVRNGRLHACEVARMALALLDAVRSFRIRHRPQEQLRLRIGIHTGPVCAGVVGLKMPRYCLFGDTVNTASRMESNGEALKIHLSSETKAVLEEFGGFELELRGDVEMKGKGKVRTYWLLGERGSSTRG

Results filed as inconclusive are left out. Values without a mark were called inactive. The source made the active and inactive calls. Unless noted, calls come from the whole dose curve; as a rule, active = well fitted curve in the direction sought with a large enough effect; inconclusive = small, poorly fitted or top-dose-only effect, or another doubt; inactive = no such curve, though single readings can be large; an effect the other way counts as inactive or inconclusive.

Turning to `CCOC(=O)CN1C(=O)NC(CCc2ccccc2)C(C(=O)OC)=C1C` (stereo not given), the Potency entry in assay [1], in assay [2], in assay [3], in assay [4] and in assay [5] was “inactive” throughout.
Take `COC(=O)CCCC1=CC2=CC(=O)C(C)(OC(=O)c3cccs3)C(=O)C2=CN1CCCOC(C)C` (stereo not given): the Potency entry in assay [1], in assay [2], in assay [3], in assay [4] and in assay [5] was “inactive” each time.
In the case of `COCC=CC1=CC2=CC(=O)C(C)(OC(=O)c3cnc4ccccc4n3)C(=O)C2=CN1C1CC1` (stereo not given), the Potency entry in assay [1], in assay [2], in assay [3], in assay [4] and in assay [5] was “inactive” in each case.
With `COc1ccc(O[C@@H]2[C@H](O)CO[C@@H]2C=CC#Cc2ccccc2)cc1`, the Potency entry in assay [1], in assay [2], in assay [3], in assay [4] and in assay [5] was “inactive” each time.
For `COC1=C[C@H](C(=O)NCc2ccccc2)[C@@]2(C)Cc3ccccc3[C@@H]2CC1=O`, the Potency result in assay [1], in assay [2], in assay [3], in assay [4] and in assay [5] was “inactive” each time.
As to `CCCCc1nc2c(c3c1C[C@H](C)OC3)CN(C(=O)c1ccco1)CC2`, in assay [1], the activity, negative = inhibition was -0.515% [at 1.12 µM]. Also, the Potency entry in assay [2], in assay [3], in assay [4] and in assay [5] was “inactive” throughout.
Consider `C=C(CCN1C=C(C(C)=O)C(c2ccccc2)NC1=O)c1ccccc1` (stereo not given), for which the Potency result in assay [1], in assay [2], in assay [3], in assay [4] and in assay [5] was “inactive” each time.
In the case of `COC(=O)N(C=Cc1ccc(OC)cc1)CCc1ccc(OC)c(OC)c1`, the Potency result in assay [1], in assay [2], in assay [3], in assay [4] and in assay [5] was “inactive” throughout.
As to `COc1cc2c(cc1OC)C1OC(c3ccsc3)(C2)Oc2cc(C)oc(=O)c21` (stereo not given), the Potency result in assay [1], in assay [2], in assay [3], in assay [4] and in assay [5] was “inactive” throughout.
On to `CCN1C(=O)[C@@H]2[C@H]3[C@H](O)[C@H](O)CC(=NO[C@@H](C)c4cn([C@H](CO)Cc5ccccc5)nn4)[C@@H]3CC[C@H]2C1=O`, for which the Potency result in assay [1], in assay [2], in assay [3], in assay [4] and in assay [5] was “inactive” throughout.
With `CCOC(=O)CCN1C(=O)[C@@H]2[C@H]3[C@H](O)[C@H](O)CC(=NOCC(C)C)[C@@H]3CC[C@H]2C1=O`, the Potency result in assay [1], in assay [2], in assay [3], in assay [4] and in assay [5] was “inactive” each time.
As for `CC(CCC(=O)OC[C@H]1O[C@H](C#Cc2ccccc2)C=C[C@H]1Oc1ccc(C)cc1)=NOC[C@@H](O)[C@H]1O[C@@H]2OC(C)(C)O[C@H]2[C@@H]1O`, the Potency entry in assay [1], in assay [2], in assay [3], in assay [4] and in assay [5] was “inactive” each time.
Take `C=CCN1c2ccccc2[C@]23C[C@@H](C(=O)OC)N(C(=O)Nc4ccc(C(F)(F)F)cc4)C2=NC(C(=O)OC)=C(C(=O)OC)[C@H]13`: the Potency result in assay [1], in assay [2], in assay [3], in assay [4] and in assay [5] was “inactive” each time.
As to `COc1ccc(COC(=O)NN=C2C[C@@H](O)[C@@H](O)[C@@H]3[C@H]4C(=O)N(Cc5ccc6c(c5)OCO6)C(=O)[C@@H]4CC[C@H]23)cc1`, the Potency result in assay [1], in assay [2], in assay [3], in assay [4] and in assay [5] was “inactive” throughout.
Turning to `Cc1cc(C)c2c(c1)CO[C@H]([C@H](O)CO)[C@H]2C=Cc1ccccc1`, the Potency entry in assay [1], in assay [2], in assay [3], in assay [4] and in assay [5] was “inactive” throughout.
On to `C#CCCOC(=O)N1C2=NC(C(=O)OC)=C(C(=O)OC)[C@@H]3N(C)c4ccccc4[C@]23C[C@H]1C(=O)OC`, for which the Potency entry in assay [1], in assay [2], in assay [3], in assay [4] and in assay [5] was “inactive” in each case.
Turning to `CC(=O)OC[C@H]1O[C@H](C#Cc2ccccc2Cl)C=C[C@H]1OC(C)=O`, the Potency result in assay [1], in assay [2], in assay [3], in assay [4] and in assay [5] was “inactive” throughout.
For `O=C1[C@@H]2[C@H]3[C@H](O)[C@H](O)CC(=NOC[C@@H](O)COCc4ccco4)[C@@H]3CC[C@H]2C(=O)N1C[C@@H]1CCCO1`, the Potency entry in assay [1], in assay [2], in assay [3], in assay [4] and in assay [5] was “inactive” in each case.
Turning to `CC(C)[C@@H](OCc1ccccc1)[C@H](C)C=NOC[C@@H](O)COCc1ccco1`, the Potency result in assay [1], in assay [2], in assay [3], in assay [4] and in assay [5] was “inactive” in each case.
With `CC12C=C(C=Cc3ccc(Br)cc3)C(C)(C1)C(c1ccc(Br)cc1)CC2=O` (stereo not given), the Potency in assay [1] was 1500 nM (active); in assay [2], 1690 nM (active); in assay [3], 1690 nM (active); in assay [4] it was 1690 nM (active). Moreover, the Potency result in assay [5] is “inactive”.
`CCN1C(=NCCCCO)NC(c2cccc(C(F)(F)F)c2)C(C(=O)OC)=C1C` (stereo not given): the Potency result in assay [1], in assay [2], in assay [3], in assay [4] and in assay [5] was “inactive” in each case.
`CCN1C(=NCCc2cccnc2)NC(c2ccccc2)C(C(=O)OC)=C1C` (stereo not given): the Potency entry in assay [1], in assay [2], in assay [3], in assay [4] and in assay [5] was “inactive” throughout.
`COc1ccc2c(c1)O[C@H](c1ccc3c(c1)OCO3)[C@@H](OC(=O)NCc1ccc3c(c1)OCO3)C2=O`: the Potency result in assay [1], in assay [2], in assay [3], in assay [4] and in assay [5] was “inactive” throughout.
With `C=CCOC(=O)N[C@H](c1ccccc1)[C@H](C)C=CCC(=O)OC`, the Potency entry in assay [1], in assay [2], in assay [3], in assay [4] and in assay [5] was “inactive” in each case.
With `CC1(OC(=O)C2CCCC2)C(=O)C=C2C=C(c3ccsc3)OC=C2C1=O` (stereo not given), the Potency result in assay [1], in assay [2], in assay [3], in assay [4] and in assay [5] was “inactive” each time.
Take `C[C@H]1Cc2c(-c3ccccc3)nc3c(c2CO1)CN(C(=O)NCc1ccco1)CC3`: the activity, negative = inhibition in assay [1] is 0.465% [at 1.12 µM]. Further, the Potency entry in assay [2], in assay [3], in assay [4] and in assay [5] was “inactive” each time.
Turning to `C(#C[C@@H]1C=C[C@H]2OC(c3ccccc3)OC[C@H]2O1)c1ccccc1` (stereo not given in full), the Potency entry in assay [1], in assay [2], in assay [3], in assay [4] and in assay [5] was “inactive” throughout.
For `CC(C)(C)Nc1oc(-c2ccccc2)nc1-c1ccc(C(F)(F)F)cc1`, the Potency entry in assay [1], in assay [2], in assay [3], in assay [4] and in assay [5] was “inactive” each time.
As for `O=C(c1ccccc1)[C@@H]1O[C@@H]1c1ccccc1`, the Potency entry in assay [1], in assay [2], in assay [3], in assay [4] and in assay [5] was “inactive” in each case.
`CCOC(=O)[C@@]1([C@@H](NC(=O)OC)c2cccc(C)c2)CCCC1=O`: the Potency entry in assay [1], in assay [2], in assay [3], in assay [4] and in assay [5] was “inactive” in each case.
On to `C=CCOC(=O)N[C@H](C[N+](=O)[O-])c1ccccc1`, for which the Potency entry in assay [1], in assay [2], in assay [3], in assay [4] and in assay [5] was “inactive” in each case.
